We go through 95 molecules from PubChem BioAssay AID504332 (National Center for Advancing Translational Sciences (NCATS), 2011).

The whole screen tested about 350,000 compounds, of which about 31,000 (8.9%) were called active. Roughly 15% stayed inconclusive and do not appear here. Shown is part of a subset that was picked to be rich in actives. Entries that show only a call come without a potency. Unmarked numbers belong to inactive results. The call rests on the fitted dose curve; in most records, active means well fitted inhibition curve with a large enough effect; inconclusive means small, poorly fitted or top-dose-only effect; inactive means no such curve, though single readings can be large or run the other way.
Potency means the concentration at half of the fitted maximal effect.

The target in the assay is Histone-lysine N-methyltransferase EHMT2 (Homo sapiens) (UniProt Q96KQ7). The assay is described as follows: qHTS Assay for Inhibitors of Histone Lysine Methyltransferase G9a. Further: nearly all actives have a fitted effect of over 75% in size. Conditions: G9a H3K9 monomethylation, AlphaScreen, 2 h; series mostly up to 59 µM. In a few lines: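 Methyltransferase reactions run at room temperature for 2 h (20 nM enzyme, 500 nM biotin-H3K9 peptide, 20 uM SAM) after a 15 min compound preincubation; product detected by AlphaScreen beads and anti-H3K9me1 antibody.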
Sequence of Histone-lysine N-methyltransferase EHMT2 (Homo sapiens) (Q96KQ7 913-1193 limits assumed): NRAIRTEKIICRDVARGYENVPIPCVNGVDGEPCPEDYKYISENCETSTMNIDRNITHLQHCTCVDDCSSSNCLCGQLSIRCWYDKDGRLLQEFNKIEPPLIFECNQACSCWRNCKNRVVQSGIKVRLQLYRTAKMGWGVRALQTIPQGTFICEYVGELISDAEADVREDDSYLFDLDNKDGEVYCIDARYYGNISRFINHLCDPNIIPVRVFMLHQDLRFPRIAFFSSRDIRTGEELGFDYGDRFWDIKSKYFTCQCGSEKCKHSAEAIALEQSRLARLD
For `O=C(Nc1ccc2oc(-c3ccc(O)c(Br)c3)nc2c1)c1cc2ccccc2o1`, the Potency result was “inactive”. Still for that read-out and setting: as for `COc1cc(Cl)c(C)cc1Nc1nnc(-n2nc(C)cc2C)c2ccccc12`, the entry is “inactive”; as for `COc1cccc(CNC(=O)c2ccc3c(Cl)c4c(nc3c2)CCCC4)c1`, “inactive”. Same read-out and setting: under `COc1ccc(CNC(=O)COC(=O)c2ccc(C)c(S(=O)(=O)N3CCOCC3)c2)cc1OC` stands “inactive”; under `O=C(NCCCO)C(=O)Nc1c2c(nn1-c1ccccc1)CSC2`, 10 µM (active); under `Cc1ccc(C)c(NS(=O)(=O)c2ccc(OCC(=O)NCc3cccnc3)cc2)c1`, “inactive”. In the case of `C=CCSc1nc2c(c(=O)[nH]c(=O)n2C)n1Cc1ccccc1`, the Potency result was “inactive”. On the same count and under the same terms, as for `CCc1nnc(SCc2nc(-c3cccc(C)c3)oc2C)c2cc3sc(C)cc3n12`, the entry is “inactive”; as for `CCCn1c(=N)n(CC(O)COc2ccccc2OC)c2ccccc21` (stereo not given), “inactive”.

Regarding `Cc1nn(-c2ccc(N3CCCCC3)nn2)c(C)c1CCC(=O)NCc1ccccc1F`, the Potency entry is “inactive”. With `CCc1ccc(NC(=O)c2nn(-c3ccc(C)cc3)c(=O)n(C)c2=O)cc1`, the Potency result was “inactive”.

As to `Cc1cccc(-c2nc3ccc(C(=O)NCCN4CCN(C)CC4)cc3nc2-c2cccc(C)c2)c1`, the Potency was 70.8 µM (active). Turning to `O=C(NCC(c1cccnc1)N1CCc2ccccc21)c1cccc(C(F)(F)F)c1` (stereo not given), the Potency result is “inactive”. For the molecule `O=C(NCC1CCCO1)c1ccc(S(=O)(=O)Nc2ccc(F)cc2)cc1` (stereo not given), the Potency entry is “inactive”. On to `CC(=O)c1nc2ccccc2n1Cc1ccccc1`, for which the Potency result was “inactive”. Consider `Cc1ccccc1N1CC(C(=O)Nc2nnc(SCCC3OCCO3)s2)CC1=O` (stereo not given), for which the Potency is 25.1 µM (active). Still for that read-out and setting: as for `COc1cccc(N=C2SC(C(=O)Nc3cccc(Cl)c3)CC(=O)N2C)c1` (stereo not given), the entry is “inactive”. The same measure, in the same setting: under `CC1CCCC(NC(=O)COC(=O)[C@@H]2CC(O)CN2S(=O)(=O)c2ccc3c(c2)OCCO3)C1C` (stereo not given in full) stands “inactive”; under `O=C(CN(CC1CCCO1)C(=O)CNS(=O)(=O)c1ccc(Cl)cc1)NCc1ccccc1` (stereo not given), “inactive”; under `O=C(COC(=O)/C=C/c1ccc(OC(F)F)cc1)NC1CCCCC1`, “inactive”.

`CCOC(=O)c1[nH]c(C)c(CCC(=O)NCc2ccccc2C)c1C`: the Potency entry was “inactive”. Still for that read-out and setting: under `O=C(Nc1ccc(Oc2ccccc2)cc1)C1CCN(S(=O)(=O)c2ccc(Cl)cc2)CC1` stands “inactive”; under `COc1ccc(Cn2ccn(CC(=O)Nc3cc(C)ccc3C)c(=O)c2=O)cc1`, “inactive”; under `O=c1cc2nc(-c3ccccc3)nc(SCCOc3ccc(Cl)cc3)n2[nH]1`, “inactive”. For `Cc1[nH]c2ccccc2c1C(=O)CN1CC(C)CC(C)C1` (stereo not given), the activity, negative = inhibition is -25.6% [at 102 µM].

As for `O=C(c1cncc(Br)c1)N1CCN(c2ccc([N+](=O)[O-])cc2)CC1`, the Potency entry was “inactive”. `COC(=O)c1ccc(C(=O)NC2CC(C)(C)Cc3c2cnn3-c2ccc(F)cc2)nc1` (stereo not given): the Potency entry was “inactive”.

For the molecule `Cc1ccc(NNC(=O)c2c(F)cccc2Cl)cc1Cl`, the Potency entry is “inactive”. As for `COc1ccc(Cl)cc1C(=O)NCC#N`, the activity, negative = inhibition was -0.132% [at 12.7 µM]. Same read-out and setting: as for `O=S(=O)(c1ccccc1)c1nc(-c2ccccc2)oc1NCCCN1CCOCC1`, the figure is 5.12% [at 102 µM]. As to `CCS(=O)(=O)c1ccc(-c2cccc(NC(=O)c3ccc(Br)o3)c2)nn1`, the Potency entry is “inactive”. Consider `O=C(Cn1c(=O)sc2ccccc21)Nc1nc2c(s1)CCCC2`, for which the Potency result was “inactive”.

In the case of `COc1ccc(Cl)cc1NC(=O)C1CC(=O)N(c2ccc(F)cc2)C1` (stereo not given), the activity, negative = inhibition was -1.46% [at 12.7 µM]. Turning to `CCOC(=O)CSc1nnc(-c2ccco2)n1C`, the activity, negative = inhibition was -7.88% [at 102 µM].

On to `Cc1ccc(Cl)cc1N1CCN(C(=O)c2cccn3c(=O)c4cc(Cl)ccc4nc23)CC1`, for which the Potency result is “inactive”. On the same count and under the same terms, as for `N#CC(C(=O)c1ccc(S(=O)(=O)N2CCCCCC2)cc1)c1nc2ccccc2[nH]1` (stereo not given), the entry is “inactive”. Take `CN1CCN(Cc2c(O)ccc3c2oc(=O)c2ccccc23)CC1`: the activity, negative = inhibition is -28% [at 2.33 µM]. `Cc1ccc(C(=O)N/N=C\c2cc(Br)c(Br)o2)cn1`: the Potency is 50.1 µM (active). Turning to `C=CCNC(=S)N1CCc2[nH]c3ccccc3c2C1`, the Potency entry is “inactive”. The same measure, in the same setting: under `Cc1nnc(NC(=O)Nc2ccc(Cl)c(Cl)c2)s1` stands “inactive”; under `CC(OC(=O)CNS(=O)(=O)/C=C/c1ccccc1)C(=O)Nc1ccc(S(=O)(=O)N2CCCC2)cc1` (stereo not given), 10 µM (active). On to `CCN1C(=O)/C(=c2\s/c(=C3\Sc4ccccc4N3C)c(=O)n2C)N(C)C1=S`, for which the activity, negative = inhibition is -35.3% [at 102 µM]. In the case of `CCc1cccc(NC(=O)c2cnc(N3CCOCC3)c3ccccc23)c1`, the Potency result is “inactive”. On the same count and under the same terms, under `COc1ccc2c(c1)N(C)/C(=C1/SC(=S)N(NC(C)=O)C1=O)S2` stands 70.8 µM (active). The same measure, in the same setting: as for `Cc1ccccc1CSCCNC(=O)C1CCN(S(=O)(=O)Cc2ccccc2)CC1`, the entry is “inactive”. Same read-out and setting: as for `Cc1cnc(C(=O)N2CCCC(C(=O)c3ccc(C(F)(F)F)cc3)C2)cn1` (stereo not given), the figure is 22.4 µM (active). In the case of `CN(C)c1ccc(NC(=O)CSc2n[nH]c(-c3ccco3)n2)cc1`, the Potency is 44.7 µM (active). In the case of `Cc1ccc(OCC(=O)NCCCNC(=O)c2ccco2)cc1C`, the activity, negative = inhibition was 21% [at 102 µM]. With `Cn1cc(/C=C/c2nc3ccccc3c(=O)n2-c2cccc([N+](=O)[O-])c2)c2ccccc21`, the Potency entry is “inactive”. The same measure, in the same setting: under `O=C(NCCc1ccccc1)c1ccc2c(c1)N(Cc1ccccc1)C(=O)c1ccccc1S2(=O)=O` stands “inactive”. On the same count and under the same terms, under `CCOC(=O)c1[nH]c2ccccc2c1N=C(C)N(CC)CC` stands “inactive”; under `Cc1ccc(C(=O)Nc2ccc(OCc3cc(=O)n4c(C)csc4n3)cc2)cc1`, “inactive”. The same measure, in the same setting: under `O=C(CCC1N=C2c3ccccc3N=C(SCc3ccccc3F)N2C1=O)NCCc1ccccc1` (stereo not given) stands “inactive”.

As for `CCOc1cc(-c2nnc(SCC(=O)NC3CCCC3)nc2-c2ccc(OC)c(OCC)c2)ccc1OC`, the Potency was 11.2 µM (active).

As for `Fc1ccc(COc2ccc(-c3nnco3)cc2)cc1`, the activity, negative = inhibition is 14.6% [at 102 µM]. As for `CN1CCN(/N=C2/C(=O)Nc3ccc([N+](=O)[O-])cc32)CC1`, the Potency was 50.1 µM (active).

On to `COc1cc(/C=N/Nc2ccc(C)cc2)cc(Br)c1O`, for which the Potency was 3.98 µM (active). For `O=C(CCCCn1c(=O)c2ccccc2n(CC(=O)Nc2cccc(C(F)(F)F)c2)c1=O)NCc1ccc2c(c1)OCO2`, the Potency result is “inactive”. Same read-out and setting: under `COc1cccc(CNCc2c(C(=O)O)n(Cc3ccc(C)cc3)c3cc(C)ccc23)c1OC` stands “inactive”. The same measure, in the same setting: under `COc1cc2ccccc2cc1C(=O)Nc1ccc(NC(=O)c2cccs2)cc1` stands “inactive”; under `Cc1ccc(C)c(OCC(=O)Nc2sc3c(c2C#N)CCCC3)c1C`, “inactive”; under `NNc1nnc(NN)c2ccccc12`, 25.1 µM (active).

For the molecule `CCCCN(C)c1ccc([N+](=O)[O-])cc1`, the Potency result is “inactive”. For `C#CCOc1ccc(C2CC(=O)Nc3c2c(C)nn3-c2nc(C)cc(C)n2)cc1` (stereo not given), the Potency entry was “inactive”.

Consider `CC(=O)NC(=S)Nc1ccc(NC(=S)NC(=O)c2ccc([N+](=O)[O-])cc2)cc1`, for which the Potency result is “inactive”. Same read-out and setting: under `CC(C)c1nc(N2CCOCC2)c(C#N)c2c1COC(C)(C)C2` stands “inactive”; under `Cc1csc(SCC(=O)Nc2sccc2C#N)n1`, “inactive”; under `O=C(CCS(=O)(=O)c1cc(Br)cc2c1N(C(=O)C1CC1)CC2)Nc1ccc(C(F)(F)F)cc1`, “inactive”. The same measure, in the same setting: as for `Cc1ccc(NC(=S)N(CCN(C)C)Cc2cccs2)cc1C`, the entry is “inactive”; as for `CCN(CC)c1nn2c(=O)c(C(=O)NCCc3ccccc3)cnc2s1`, “inactive”. Take `CN1CCN(S(=O)(=O)c2ccc(Nc3ccc(F)cc3)nc2)CC1`: the Potency entry is “inactive”.

Turning to `O=C(O)CCn1c(Cc2ccccc2)nc2ccccc21`, the Potency result was “inactive”. As to `Cc1ccccc1C1=NC(C(F)(F)F)(C(F)(F)F)c2c(n(-c3ccc(F)cc3)c(=O)[nH]c2=O)N1`, the activity, negative = inhibition is 3.46% [at 102 µM]. Turning to `Cc1cc(Cl)ccc1NC(=O)Cc1ccc(NC(=O)N2CCCCc3ccccc32)cc1`, the Potency entry was “inactive”. `COC(=O)c1cccc(C(=O)N2CCC(CCC(=O)NCc3ccc(F)cc3)CC2)c1`: the Potency result was “inactive”. For `Cc1ccnc(N2CCCC(C(=O)NC3CC3)C2)n1` (stereo not given), the Potency entry was “inactive”. Same read-out and setting: under `CCOC(=O)C1=C(c2ccc(OC)cc2)C(=O)c2ccccc2C1=O` stands 31.6 µM (active); under `Cc1ccc(S(=O)(=O)N2CCN(C)CC2)cc1C(=O)NC1CCCCC1`, “inactive”; under `COc1ccc(C(=O)NC(=S)Nc2ccc(N3CCCC3)cc2)cc1OC`, 3.98 µM (active). As for `COc1ccc(N=C(C)c2sc3ccccc3c2O)cc1`, the Potency entry is “inactive”.

Consider `CCN1CCN(C(c2cccnc2)c2cc(Cl)c3cccnc3c2O)CC1` (stereo not given), for which the Potency is 1.12 µM (active). The same measure, in the same setting: as for `O=C(Nc1nnc(-c2ccccc2F)s1)c1ccccc1F`, the entry is “inactive”. For `CN1CCN(c2ncc3c(n2)CC(c2ccccc2F)CC3=O)CC1` (stereo not given), the activity, negative = inhibition was -7.44% [at 102 µM]. Consider `COc1ccccc1C(=O)N(Cc1ccc(C)o1)C1CCS(=O)(=O)C1` (stereo not given), for which the Potency result was “inactive”.

`CC(=O)C[C@@H](O)CC(=O)[C@H]1OC(=O)CCCCCCc2ccccc21`: the activity, negative = inhibition is 7.19% [at 0.501 µM]. Still for that read-out and setting: under `CC1(C(=O)NNC(=S)NCC2CCCO2)CC1(Cl)Cl` (stereo not given) stands 55.8% [at 102 µM]. On to `CCc1ccc(S(=O)(=O)NCC(O)COc2ccc(OC)cc2)cc1` (stereo not given), for which the Potency result was “inactive”. `Cc1cccc(NC(=O)CSc2nnc(NC(=O)CN3CCOCC3)s2)c1`: the Potency was 7.08 µM (active). Still for that read-out and setting: under `Cc1ccc2cc(C#N)c(NCCNC(=S)NCCCN3CCOCC3)nc2c1` stands 39.8 µM (active); under `CC(C)c1ccc(/C=C/C(=O)NCCCN2CCOCC2)cc1`, “inactive”. For the molecule `NC(=O)c1ccc(CN2CCC(Cc3ccccc3)CC2)cc1`, the activity, negative = inhibition is 3.65% [at 102 µM].

Consider `COc1ccccc1CNC(=O)CSc1nc(=O)n(Cc2ccncc2)c2c1CCC2`, for which the Potency result was “inactive”. Regarding `COc1cc2ccccc2cc1C(=O)Nc1cccc(-c2nc3ccccc3o2)c1`, the Potency result is “inactive”. Still for that read-out and setting: as for `COC(=O)c1ccc(NCC(=O)c2ccccc2)cc1`, the figure is 50.1 µM (active); as for `Cc1ccc(C)c(Cn2c(C)c(CNCc3ccc(F)cc3)c(C(=O)O)c2C)c1`, “inactive”.
